# Measured values as given in publication PMC4081100, “A DNA-binding-site landscape and regulatory network analysis for NAC transcription factors in Arabidopsis thaliana”.
# What was measured:
# Test in all cases: universal protein binding microarray (PBM); transcription factors of Arabidopsis thaliana; high values mean tight binding
# GST-ANAC092(1-176) = biological target: T1, GST-ANAC092(1-176) (Arabidopsis thaliana, UniProt Q9FKA0 1-176); conditions: protein: recombinant; tags: GST; chain copies: 2; dsDNA, one strand shown
# T1 sequence: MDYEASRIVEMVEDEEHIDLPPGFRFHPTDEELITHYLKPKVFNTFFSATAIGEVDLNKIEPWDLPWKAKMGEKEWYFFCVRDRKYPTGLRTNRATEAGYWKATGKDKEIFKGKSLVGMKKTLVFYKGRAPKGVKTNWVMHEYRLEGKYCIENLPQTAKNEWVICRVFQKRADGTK
# Method in brief: (§1)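 GST-tagged proteins (NAC-domain, full-length or DNA-binding-domain) were induced in cells, with zinc acetate supplied for zinc-finger proteins, then purified on glutathione–Sepharose 4B. Each was tested in duplicate at 200 to 500 nM final on custom all-10-mer Agilent 4 × 180K arrays rendered double-stranded by primer extension. The binding value is the normalised enrichment score (E-score) across gapped and ungapped 8-mers.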
# GST-ANAC019 NAC domain = biological target: T2, GST-ANAC019 NAC domain (Arabidopsis thaliana, UniProt Q9C932 14-162); conditions: protein: recombinant; tags: GST; chain copies: 2; dsDNA, one strand shown
# T2 sequence: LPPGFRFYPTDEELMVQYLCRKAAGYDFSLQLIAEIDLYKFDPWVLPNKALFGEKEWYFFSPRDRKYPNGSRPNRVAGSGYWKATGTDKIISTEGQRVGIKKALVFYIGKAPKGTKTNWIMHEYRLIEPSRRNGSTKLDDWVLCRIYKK
# Method in brief: as §1
# GST-ANAC055(1-171) = biological target: T3, GST-ANAC055(1-171) (Arabidopsis thaliana, UniProt Q9LDY8 1-171); conditions: protein: recombinant; tags: GST; chain copies: 2; dsDNA, one strand shown
# T3 sequence: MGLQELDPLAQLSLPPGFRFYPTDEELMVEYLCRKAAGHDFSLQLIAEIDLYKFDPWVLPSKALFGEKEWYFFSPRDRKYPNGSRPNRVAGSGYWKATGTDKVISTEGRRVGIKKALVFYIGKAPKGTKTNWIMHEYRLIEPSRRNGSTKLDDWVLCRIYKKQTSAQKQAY
# Method in brief: as §1
# GST-ATAF1 NAC domain = biological target: T4, GST-ATAF1 NAC domain (Arabidopsis thaliana, UniProt Q39013 7-158); conditions: protein: recombinant; tags: GST; chain copies: 2; dsDNA, one strand shown
# T4 sequence: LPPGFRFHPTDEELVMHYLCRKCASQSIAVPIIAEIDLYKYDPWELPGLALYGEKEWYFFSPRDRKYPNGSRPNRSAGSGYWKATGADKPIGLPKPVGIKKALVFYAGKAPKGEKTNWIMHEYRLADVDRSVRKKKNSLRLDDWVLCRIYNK
# Method in brief: as §1
# [1] = biological target: T5, GST-ANAC092(1-285) full length (Arabidopsis thaliana, UniProt Q9FKA0 1-285); conditions: protein: recombinant; tags: GST; chain copies: 2; dsDNA, one strand shown
# T5 sequence: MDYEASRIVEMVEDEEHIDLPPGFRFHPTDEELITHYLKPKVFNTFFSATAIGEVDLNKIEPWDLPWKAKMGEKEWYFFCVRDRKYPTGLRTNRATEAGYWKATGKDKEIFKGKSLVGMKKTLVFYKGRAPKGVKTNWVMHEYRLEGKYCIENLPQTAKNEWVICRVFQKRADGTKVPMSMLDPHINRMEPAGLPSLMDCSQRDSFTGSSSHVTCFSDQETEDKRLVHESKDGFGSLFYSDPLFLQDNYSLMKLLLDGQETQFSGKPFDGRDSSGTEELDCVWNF
# Method in brief: as §1
# GST-NAP(1-166) = biological target: T6, GST-NAP(1-166) (Arabidopsis thaliana, UniProt O49255 1-166); conditions: protein: recombinant; tags: GST; chain copies: 2; dsDNA, one strand shown
# T6 sequence: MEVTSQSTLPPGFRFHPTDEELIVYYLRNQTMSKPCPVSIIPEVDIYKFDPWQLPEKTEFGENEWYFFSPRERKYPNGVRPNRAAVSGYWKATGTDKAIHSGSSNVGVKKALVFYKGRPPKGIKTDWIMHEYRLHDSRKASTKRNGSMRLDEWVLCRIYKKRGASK
# Method in brief: as §1
# GST-NST2(1-184) = biological target: T7, GST-NST2(1-184) (Arabidopsis thaliana, UniProt Q9M274 1-184); conditions: protein: recombinant; tags: GST; chain copies: 2; dsDNA, one strand shown
# T7 sequence: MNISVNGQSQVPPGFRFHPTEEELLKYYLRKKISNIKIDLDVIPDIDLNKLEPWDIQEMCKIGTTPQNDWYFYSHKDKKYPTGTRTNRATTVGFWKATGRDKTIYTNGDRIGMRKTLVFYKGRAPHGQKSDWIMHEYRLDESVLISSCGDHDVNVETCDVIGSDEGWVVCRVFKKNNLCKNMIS
# Method in brief: as §1
# GST-NTL8 NAC domain = biological target: T8, GST-NTL8 NAC domain (Arabidopsis thaliana, UniProt Q9XIN7 14-156); conditions: protein: recombinant; tags: GST; chain copies: 2; dsDNA, one strand shown
# T8 sequence: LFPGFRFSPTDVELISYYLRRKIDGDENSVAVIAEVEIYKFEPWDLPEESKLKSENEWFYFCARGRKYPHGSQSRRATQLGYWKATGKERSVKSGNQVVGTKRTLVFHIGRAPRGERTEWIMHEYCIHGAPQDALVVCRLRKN
# Method in brief: as §1
# GST-SND1(1-203) = biological target: T9, GST-SND1(1-203) (Arabidopsis thaliana, UniProt Q9LPI7 1-203); conditions: protein: recombinant; tags: GST; chain copies: 2; dsDNA, one strand shown
# T9 sequence: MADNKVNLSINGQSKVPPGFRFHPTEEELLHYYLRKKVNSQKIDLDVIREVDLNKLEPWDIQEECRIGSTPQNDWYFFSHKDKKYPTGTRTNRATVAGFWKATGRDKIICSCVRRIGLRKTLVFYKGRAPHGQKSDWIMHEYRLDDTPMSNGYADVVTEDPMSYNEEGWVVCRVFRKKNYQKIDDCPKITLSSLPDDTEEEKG
# Method in brief: as §1
# GST-VND3 NAC domain = biological target: T10, GST-VND3 NAC domain (Arabidopsis thaliana, UniProt Q9FH59 12-162); conditions: protein: recombinant; tags: GST; chain copies: 2; dsDNA, one strand shown
# T10 sequence: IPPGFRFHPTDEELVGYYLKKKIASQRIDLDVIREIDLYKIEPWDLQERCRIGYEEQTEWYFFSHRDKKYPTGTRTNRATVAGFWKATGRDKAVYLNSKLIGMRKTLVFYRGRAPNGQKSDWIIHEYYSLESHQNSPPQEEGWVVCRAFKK
# Method in brief: as §1
# GST-VND7 NAC domain = biological target: T11, GST-VND7 NAC domain (Arabidopsis thaliana, UniProt Q9C8W9 9-158); conditions: protein: recombinant; tags: GST; chain copies: 2; dsDNA, one strand shown
# T11 sequence: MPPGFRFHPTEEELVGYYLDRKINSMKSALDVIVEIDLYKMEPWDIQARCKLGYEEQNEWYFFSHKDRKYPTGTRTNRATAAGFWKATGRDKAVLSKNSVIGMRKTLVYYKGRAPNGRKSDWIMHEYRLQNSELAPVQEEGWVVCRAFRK
# Method in brief: as §1
# GST-WRKY1(266-371) = GST-WRKY1(266-371) (Arabidopsis thaliana, UniProt Q9SI37 266-371); conditions: protein: recombinant; tags: GST; dsDNA, one strand shown
# Method in brief: as §1
# GST-NTL6(1-168) = GST-NTL6(1-168) (Arabidopsis thaliana, UniProt Q9SCK6 1-168); conditions: protein: recombinant; tags: GST; chain copies: 2; dsDNA, one strand shown
# Method in brief: as §1
# Sequence of GST-NTL6(1-168) (Q9SCK6 1-168): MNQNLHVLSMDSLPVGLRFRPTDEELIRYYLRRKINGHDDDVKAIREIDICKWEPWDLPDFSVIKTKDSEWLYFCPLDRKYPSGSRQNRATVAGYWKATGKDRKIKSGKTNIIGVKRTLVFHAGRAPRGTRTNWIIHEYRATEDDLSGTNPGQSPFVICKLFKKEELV
# Sequence of GST-WRKY1(266-371) (Q9SI37 266-371): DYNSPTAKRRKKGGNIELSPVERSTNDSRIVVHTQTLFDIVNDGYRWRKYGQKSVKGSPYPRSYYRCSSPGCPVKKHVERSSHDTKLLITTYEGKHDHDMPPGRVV
Sequence,binding signal (GST-ANAC092(1-176)) [E-score],binding signal (GST-ANAC019 NAC domain) [E-score],binding signal (GST-ANAC055(1-171)) [E-score],binding signal (GST-ATAF1 NAC domain) [E-score],binding signal [1] [E-score],binding signal (GST-NAP(1-166)) [E-score],binding signal (GST-NST2(1-184)) [E-score],binding signal (GST-NTL8 NAC domain) [E-score],binding signal (GST-SND1(1-203)) [E-score],binding signal (GST-VND3 NAC domain) [E-score],binding signal (GST-VND7 NAC domain) [E-score],binding signal (GST-WRKY1(266-371)) [E-score],binding signal (GST-NTL6(1-168)) [E-score]
ACGCAACC,0.483,0.455,0.421,0.428,0.492,0.478,0.434,0.146,0.481,0.416,0.443,0.107,–
TGACGTAA,0.449,0.368,0.364,0.407,0.441,0.389,0.385,0.0784,0.482,0.406,0.392,0.178,–
CGTGCACG,0.354,0.464,0.424,0.304,0.418,0.378,0.221,0.0868,0.0947,0.426,0.391,0.0812,–
GACTTTTA,–,0.0971,0.051,0.17,0.141,–,–,–,0.0841,0.0985,0.149,0.414,–
GTTGACTA,–,0.079,0.0652,0.103,0.133,–,–,–,0.062,0.158,0.0849,0.49,0.072
GCGTAATA,0.318,0.0565,0.189,0.0519,0.324,0.109,0.306,–,0.422,0.203,0.246,–,0.0582
CGTCAACG,0.117,0.109,–,0.0746,0.159,0.108,–,–,0.0973,0.0692,0.0989,0.47,–
TACGTTAA,0.43,0.0653,0.154,0.243,0.432,0.12,0.321,–,0.462,0.249,0.173,–,0.14
TAAGGTCA,–,–,–,0.094,–,0.14,–,0.0905,0.132,0.223,0.143,0.441,0.242
AATAGCGT,0.39,–,0.138,0.114,0.412,0.121,0.261,–,0.383,0.119,0.191,0.0558,–
GTCACGCA,0.319,0.307,0.236,0.193,0.4,0.197,0.119,–,0.257,0.167,0.252,0.228,–
ATTGCGTG,0.494,0.466,0.452,0.355,0.494,0.458,0.459,0.188,0.471,0.441,0.46,0.0947,–
TAGAGTAA,0.177,–,0.0921,0.0567,0.263,–,0.216,0.065,0.401,0.117,0.128,0.0876,–
GAACACGC,0.382,0.289,0.237,0.19,0.427,0.248,0.205,–,0.158,0.138,0.174,–,0.0566
CTTGCGTA,0.471,0.382,0.306,0.317,0.474,0.386,0.332,0.0618,0.479,0.416,0.394,0.0686,–
